# Data reported in the supplement of paper PMC12645437, “Orthogonal IMiD-Degron Pairs Induce Selective Protein Degradation in Cells” (ACS Chemical Biology, 2025).
# In all, about 8,300 sequences were measured (“log2 fold change of degron read counts, EGFP-low vs EGFP+ sorted cells (limma voom), compound-induced degradation”: median about -1.1, highest 2% from about 3.2 on). This is one part of a sample in which the highest values are shown more often than they occur.
# T1: CRBN, Q96SW2
# T1 chain: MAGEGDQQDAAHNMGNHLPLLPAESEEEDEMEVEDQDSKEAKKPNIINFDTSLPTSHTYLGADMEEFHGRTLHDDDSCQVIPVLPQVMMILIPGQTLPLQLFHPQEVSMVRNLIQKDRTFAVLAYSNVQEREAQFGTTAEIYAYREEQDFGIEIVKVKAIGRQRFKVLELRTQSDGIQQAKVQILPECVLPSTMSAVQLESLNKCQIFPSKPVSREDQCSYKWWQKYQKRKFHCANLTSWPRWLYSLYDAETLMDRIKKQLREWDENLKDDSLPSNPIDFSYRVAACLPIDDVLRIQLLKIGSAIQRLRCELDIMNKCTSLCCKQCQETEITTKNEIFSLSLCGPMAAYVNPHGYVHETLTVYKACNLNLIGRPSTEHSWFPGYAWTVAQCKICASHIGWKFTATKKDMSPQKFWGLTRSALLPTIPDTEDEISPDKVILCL
# Biological target: T1, CRBN, Q96SW2
# Assay: log2 fold change of degron read counts, EGFP-low vs EGFP+ sorted cells (limma voom), compound-induced degradation; higher = more compound-induced degradation of the degron-EGFP fusion; degrons are variants of IKZF1/3 zinc finger 2; compound dose not given here
# Settings: Jurkat, 18 h
# [1] = compound: compound 19 (5-tert-butyl-thalidomide)
# [2] = compound: compound 22 (5-morpholino-thalidomide)
# [3] = compound: compound 33 (diphenyl IMiD analogue)
# 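Further: pooled lentiviral library of zinc finger degron-EGFP fusions in mCherry-positive Jurkat cells, FACS-sorted after compound exposure, with degron abundance counted by next-generation sequencing.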
Sequence,log2 fold change of degron read counts [1],log2 fold change of degron read counts [2],log2 fold change of degron read counts [3],log2 fold change of degron read counts (compound: thalidomide)
"LACNQCGFRCTQKGNLLRHIKL [46L_47A_49N_50Q_52G_53F_54R_55C_67L_, Q9UKT9]",-0.828,-1.5,-1.86,-1.22
"FSCPICGRLFTQKGNLLRHIKL [46F_47S_49P_50I_52G_53R_54L_55F_67L_, Q9UKT9]",-0.866,-1.05,1.44,-0.361
"FVCPQCGALFTQKGNLLRHIKL [46F_47V_49P_50Q_52G_53A_54L_55F_67L_, Q9UKT9]",-2.37,-1.48,-0.389,-0.926
"FGCEICGAWFTQKGNLLRHIKL [46F_47G_49E_50I_52G_53A_54W_55F_67L_, Q9UKT9]",-0.259,-1.17,0.513,-0.936
"FLCPQCGAQFTQKGNLLRHIKL [46F_47L_49P_50Q_52G_53A_54Q_55F_67L_, Q9UKT9]",-2.2,-2.3,0.482,-0.585
"FDCNICGAIFTQKGNLLRHIKL [46F_47D_49N_50I_52G_53A_54I_55F_67L_, Q9UKT9]",-1.43,-1.22,-0.173,0.319
"FYCEICGHSFTQKGNLLRHIKL [46F_47Y_49E_50I_52G_53H_54S_55F_67L_, Q9UKT9]",-2.01,-3.04,-1.92,-2.8
"FVCNQCGAGFTQKGNLLRHIKL [46F_47V_49N_50Q_52G_53A_54G_55F_67L_, Q9UKT9]",-2.26,-1.63,-0.863,-1.05
"FFCEICGHVFTQKGNLLRHIKL [46F_47F_49E_50I_52G_53H_54V_55F_67L_, Q9UKT9]",-1.37,-1.97,-2.03,-1.87
"LWCEICGFHCTQKGNLLRHIKL [46L_47W_49E_50I_52G_53F_54H_55C_67L_, Q9UKT9]",2.73,3.48,2.33,1.12
"LYCEICGFHCTQKGNLLRHIKL [46L_47Y_49E_50I_52G_53F_54H_55C_67L_, Q9UKT9]",3.13,3.42,2.8,1.66
"LICEICGFHCTQKGNLLRHIKL [46L_47I_49E_50I_52G_53F_54H_55C_67L_, Q9UKT9]",-0.287,0.622,1.12,1.6
"LCCEICGFHCTQKGNLLRHIKL [46L_47C_49E_50I_52G_53F_54H_55C_67L_, Q9UKT9]",0.332,-0.174,1.51,0.845
"LSCEICGFHCTQKGNLLRHIKL [46L_47S_49E_50I_52G_53F_54H_55C_67L_, Q9UKT9]",0.928,0.357,0.553,0.222
"LACEICGFHCTQKGNLLRHIKL [46L_47A_49E_50I_52G_53F_54H_55C_67L_, Q9UKT9]",1.51,0.415,0.86,-0.0575
"FHCNQCGARFTQKGNLLRHIKL [46F_47H_49N_50Q_52G_53A_54R_55F_67L_, Q9UKT9]",-1.49,-1.78,-1.81,-2.18
"FVCNQCGHTFTQKGNLLRHIKL [46F_47V_49N_50Q_52G_53H_54T_55F_67L_, Q9UKT9]",-3.49,-3.28,-3.04,-3.41
"LECPICGFDCTQKGNLLRHIKL [46L_47E_49P_50I_52G_53F_54D_55C_67L_, Q9UKT9]",-2.52,-2.45,-1.18,-0.86
"LYCNQCGFYCTQKGNLLRHIKL [46L_47Y_49N_50Q_52G_53F_54Y_55C_67L_, Q9UKT9]",-0.857,-0.989,-0.803,-0.772
"FSCPICGAVFTQKGNLLRHIKL [46F_47S_49P_50I_52G_53A_54V_55F_67L_, Q9UKT9]",2.16,1.75,2.72,1.48
"FTCPICGAVFTQKGNLLRHIKL [46F_47T_49P_50I_52G_53A_54V_55F_67L_, Q9UKT9]",0.104,2.31,2.43,2.95
"FVCPICGAVFTQKGNLLRHIKL [46F_47V_49P_50I_52G_53A_54V_55F_67L_, Q9UKT9]",-0.253,1.32,2.04,2.17
"FICPICGAVFTQKGNLLRHIKL [46F_47I_49P_50I_52G_53A_54V_55F_67L_, Q9UKT9]",-0.717,0.836,1.86,1.85
"FRCPICGAVFTQKGNLLRHIKL [46F_47R_49P_50I_52G_53A_54V_55F_67L_, Q9UKT9]",-1.19,-0.551,1.51,1.37
"FACPICGAVFTQKGNLLRHIKL [46F_47A_49P_50I_52G_53A_54V_55F_67L_, Q9UKT9]",2.91,1.96,1.75,1.06
"FECPICGAVFTQKGNLLRHIKL [46F_47E_49P_50I_52G_53A_54V_55F_67L_, Q9UKT9]",0.283,-0.0372,2.77,3.33
"FQCPICGAVFTQKGNLLRHIKL [46F_47Q_49P_50I_52G_53A_54V_55F_67L_, Q9UKT9]",0.109,3.16,2.7,3.67
"FGCPICGAVFTQKGNLLRHIKL [46F_47G_49P_50I_52G_53A_54V_55F_67L_, Q9UKT9]",3.56,2.54,2.82,1.23
